RE007 growth inh – less growth of the S. pombe RE007 Vpr strain; S. pombe RE007 Vpr strain, BacTiter-Glo ATP luminescence, 24 h; Potency, µM (doses to about 92.2 µM), without a hit: top-dose activity change, negative = less growth, hits mostly inhibitors; 0.21% of 360,000 active; active means well fitted falling curve with a large enough effect; inconclusive means small, poorly fitted or top-dose-only effect; inactive means no such curve, though single readings can be large or run the other way; further: potency means the concentration at half of the fitted maximal effect; nearly all actives have a fitted effect of over 50% in size
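Fission yeast RE007 carrying one integrated HIV-1 vpr copy, seeded at OD 0.01 in PMG+AL medium with 23 nL pinned compound. Grown 24 h at 30 degrees; viability read by BacTiter-Glo luminescence after 5 min.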
FMDV inh – blocks foot and mouth disease virus; 1.2% of 410,000 active; FMDV antiviral cell-based qHTS; Potency, µM (top dose mostly 57.9 µM), without a hit: at the highest dose activity change, negative = inhibition, most hits filed as inhibitors; AID 1159524; calls by dose curve; tested in HEK293T cells; further: read-out not given here; potency means the concentration at half of the fitted maximal effect; nearly all actives have a fitted effect of over 45% in size
Tb PYK inh – T. brucei pyruvate kinase inhibition | Potency, µM (top dose mostly 76.8 µM), for inactives: at the top dose activity, negative = inhibition, hits mostly inhibitors | 0.12% of 410,000 active | AID 624173 | Q57TT1 | TbPYK enzyme, Kinase-Glo Plus ATP luminescence, 45 min; further: potency means the concentration at half of the fitted maximal effect; nearly all actives have a fitted effect of over 50% in size
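Quantitative HTS: titrated library compounds versus trypanosomal pyruvate kinase in TEA buffer (pH 7.2) containing KCl, MgCl2, BSA and Tween-20. Reactions were initiated with ADP, 130 uM final. Kinase-Glo Plus luminescence was read after 45 min at RT.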
Sm TGR block – S. mansoni TGR enzyme inhibition | purified TGR, DTNB reduction, TNB absorbance 405 nm | Q962Y6 | 3% of 360,000 active | Potency, µM (series often up to 114 µM), without a hit: at the highest dose activity change, negative = inhibition, actives largely listed as inhibitors; further: potency means the concentration at half of the fitted maximal effect; nearly all actives have a fitted effect of over 60% in size
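First, TGR (20 nM dispensed) and NADPH were mixed with compound. Second, a 15 min room-temperature incubation followed. Third, further NADPH and then DTNB were added to start the reaction. Finally, TNB absorbance was monitored kinetically.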
FBPA Giardia inh – Giardia lamblia aldolase inhibition | A8B2U2 | 0.71% of 290,000 active | AID 2451 | purified Giardia FBPA | Potency, µM (highest dose often 59.6 µM), inactives show at the highest dose activity, negative = inhibition, most hits filed as inhibitors; further: potency means the concentration at half of the fitted maximal effect; nearly all actives have a fitted effect of over 55% in size
Target sequence (A8B2U2 whole entry, looked up): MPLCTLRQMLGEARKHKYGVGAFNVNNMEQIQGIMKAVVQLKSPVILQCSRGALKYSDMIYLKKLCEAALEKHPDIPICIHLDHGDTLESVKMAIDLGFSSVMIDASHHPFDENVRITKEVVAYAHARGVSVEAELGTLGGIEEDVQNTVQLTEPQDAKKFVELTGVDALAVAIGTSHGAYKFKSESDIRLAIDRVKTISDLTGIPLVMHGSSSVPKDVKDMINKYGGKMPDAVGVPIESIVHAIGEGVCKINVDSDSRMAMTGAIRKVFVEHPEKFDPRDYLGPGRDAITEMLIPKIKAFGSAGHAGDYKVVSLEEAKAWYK
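40 nM FBPA preincubated 10 min at RT with compound (up to 57.5 uM final), then substrate plus GAPDH/TPI/NAD/arsenate coupling and diaphorase/resazurin added. Fluorescence read after 20 min at RT, 525/598 nm.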
HCMV inh – human cytomegalovirus inhibition. HFF cells, HCMV-luciferase reporter, 72 h; hits give low values. activity change, negative = inhibition, % at 57.5 µM. 4.5% of 410,000 active; in the data active means activity change below about -60%; inconclusive means no clear call, values can overlap the other calls; inactive means above about -39%
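Screen run at 2 compound doses on HFFs infected with reporter HCMV, MOI 1 PFU/cell. Luciferase activity from cell lysates at 72 h post infection gave inhibition relative to buffer-only and Salinomycin wells.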
The depositor's hits bear a star; ? = inconclusive; nt = no result given; ! = not confirmed by another sample; [ ] = remark or other dose. This is a sample that favours compounds with a hit; in the whole collection about 7.7% have one here. Unless noted, the call rests on the fitted dose curve; in most records, active means well fitted curve in the direction sought with a large enough effect; inconclusive means small, poorly fitted or top-dose-only effect, or another doubt; inactive means no such curve, though single readings can be large; an effect the other way counts as inactive or inconclusive. On the % scale 0 is the no-effect control and ±100 the full control effect.

SMILES | RE007 growth inh | FMDV inh | Tb PYK inh | Sm TGR block | FBPA Giardia inh | HCMV inh
COc1ccc(-c2nnn3c2nc(NCCc2ccc(OC)c(OC)c2)c2ccccc23)cc1 | nt | ? | 0.0% | -0.7% | nt | 46.4
CCCN1C2CCCC1CC(NC(=O)c1cc(OC)c(OC)c(OC)c1)C2 (centres undefined) | -6.5% | 7.9% | -1.0% | 5.1% | -6.8% | -104.3*
CN1CCc2cc3c(c4c2[C@H]1[C@H](O)c1ccccc1-4)OCO3 | -23.6% | -15.6% | -0.4% | -7.5% | ? | -70.8*
CC(C)Cc1nc2oc3c(Cl)ncnc3c2c2c1CCC2 | 17.7% | 0.8% | 0.9% | -30.6% | 6.0% | -95.6*
Cc1ccc(C)c(CNC(=O)c2ccc3c(c2)nc2n3CCC(C)C2)c1 (centres undefined) | nt | 19.2% | 6.9% | 5.1% | nt | -26.1
CCCCNC(=O)c1ccc2c(c1)N=C(CC)c1ccccc1S2 | nt | -9.1% | 0.6% | 5.5% | nt | -35.4
CCOC(=O)c1ccc(N2C(=O)CC(N3CCC(Nc4ccc(F)cc4)CC3)C2=O)cc1 (centres undefined) | 7.94µM* | 0.5% | -7.1% | 56.2µM* | -1.1% | 20.0
O=c1oc2c(F)cc(F)cc2cc1S(=O)(=O)c1ccc(F)cc1 | nt | ? | -5.8% | -21.5% | nt | 41.9
Nc1nc(CSc2nnnn2-c2ccccc2)nc(N2CCCc3ccccc32)n1 | -4.6% | 28.2µM* | 1.4% | -2.5% | -11.3% | -17.8
CCCc1cc(C(=O)N2CCCC(C(=O)c3cccc4ccccc34)C2)n(C)n1 (centres undefined) | 3.3% | -13.6% | -7.4% | -13.4% | -8.7% | 0.0
Cc1ccc(Cl)cc1NC(=O)C1CCN(C(=O)c2cnn(-c3ccccc3)c2-n2cccc2)CC1 | nt | ? | -1.5% | 5.7% | nt | -12.4
CCOc1ccc(NS(=O)(=O)c2ccc(NC(=O)N3CCCC3)cc2)cc1 | nt | -9.2% | 0.4% | -1.5% | nt | 14.1
Brc1ccc(-c2nc3ncccn3c2NC2CCCCC2)o1 | -12.0% | ? | 2.0% | 35.5µM* | -4.3% | ?
Cc1ccn2c(-c3csc(NCc4ccccc4)n3)c(C)nc2c1 | 5.8% | 15.8µM* | -5.2% | 2.6% | ? | -80.8*
CCc1ccccc1NC(=O)CN(C)S(=O)(=O)c1cccc2nsnc12 | nt | 4.7% | -1.7% | -8.3% | nt | -17.0
CC1(C)CC(=O)C2=C(C1)OC1=C(C(=O)CC(C)(C)C1)C2c1ccc(O)c([N+](=O)[O-])c1 | 16.4% | 3.3% | -1.2% | -4.3% | 6.6% | 31.6
O=C(Nc1ccc2nc(-c3ccco3)[nH]c2c1)c1cccs1 | -12.2% | 16.7% | -12.0% | 25.1µM* | -16.8% | -8.7
CCCCCCCCCCCCCCC(O)C[N+](C)(CCO)CCO (centres undefined) | 31.6µM* | -20.8% | -0.7% | nt | nt | -12.7
CCCN(CCC)CCNC(=O)c1cc2c(=O)n(C)c3ccccc3c2n1C | -7.2% | -8.5% | 0.9% | 50.1µM* | -8.5% | 10.9
CCC/C(=C1/c2ccccc2C(=O)N1c1ccccc1)c1ccc2[nH]ccc2c1 | 11.6% | 0.0% | 6.2% | nt | nt | 53.1
Cc1occc1C(=O)N1CCCC(Nc2ccc(C(C)C)cc2)C1 (centres undefined) | -1.8% | 0.0% | -4.2% | -11.6% | -4.4% | -64.7*
CO[C@@H]1COC(=O)C/C=C\[C@H](C)[C@H](OC)COC(=O)[C@H](C)NC(=O)C/C=C\[C@H]1C | nt | nt | nt | nt | 1.2%[12.9 µM] | nt
O=C(Cc1ccccc1)NC1CCN(Cc2ccccc2)CC1 | -14.2% | -10.6% | 3.3% | 55.6% | -2.6% | -62.4*
COc1ccc(NC(=O)C(CC(C)C)NC(=O)C2CCCCC2)c(OC)c1 (centres undefined) | 7.7% | 316µM*! | -14.1% | -10.3% | 3.7% | ?
O=C(Nc1ccc(-c2csc(Nc3ccccc3)n2)cc1)c1cccc(C(F)(F)F)c1 | 8.0% | ? | 3.5% | -2.6% | -9.2% | -81.2*
SMILES | RE007 growth inh | FMDV inh | Tb PYK inh | Sm TGR block | FBPA Giardia inh | HCMV inh
COCCn1cnc2c1c(=O)n(Cc1ccc(C#N)cc1)c(=O)n2Cc1ccccc1 | 2.5% | 0.6% | -10.0% | -6.3% | 22.2% | -60.6*
OCCC#Cc1ccc(F)c(-c2noc3ccccc23)c1 | nt | nt | nt | nt | nt | -10.0
C#CCOCCOCCOCCNc1nc(N2CCN(C(=O)CCCCCCCCCCNC(=O)[C@H](CO)n3cc(CCCSC)nn3)CC2)nc(N2CCN(C(=O)CCCCCCCCCCNC(=O)[C@H](CCCCN)n3cc(C[C@@H](C)CC)nn3)CC2)n1 | nt | nt | nt | -0.8% | nt | nt
CCNC(=O)CC1C(=O)N(c2cccc(OC)c2)C(=O)N1Cc1ccc(OC)c(OC)c1 (centres undefined) | nt | -1.1% | -2.6% | -7.9% | nt | -0.4
COc1ccc(S(=O)(=O)N2CCN(c3ccc(Cl)c(Cl)c3)CC2)c2ccccc12 | nt | -4.4% | 2.9% | 4.6% | nt | 26.1
COc1ccccc1NC(=S)NN=C(C)c1ccccn1 | 1.3% | 1.0% | -1.6% | nt | nt | -101.6*
COc1ccc(/C=N/Nc2ccc(C(=O)O)cc2)cc1Br | ? | 22.4µM* | -18.6% | -2.3% | 18.3% | -35.2
COc1cccc(NC(=O)N2CCC(CN3CCOCC3)CC2)c1 | nt | -19.4% | 1.5% | -1.4% | nt | 4.5
Cc1cccc(-c2nc3c(N4CCOCC4)nccc3[nH]2)c1 | nt | nt | nt | nt | nt | -0.5
O=c1c2oc3ccccc3c2n(Cc2cccc(Cl)c2)c(=O)n1Cc1ccco1 | nt | ? | -3.2% | -10.1% | nt | -31.5
CN1CCN(C(=S)C(=O)Nc2ccc(Br)cc2)CC1 | 5.8% | 4.3% | ? | nt | 5µM* | -1.7
CCC[C@H]1[C@@H](NS(=O)(=O)c2cn(C)cn2)CC[C@@]23CCCN2C(=O)CCC[C@@H]13 | nt | nt | nt | nt | nt | -23.3
COC(=O)C1=C(C)N(Cc2ccccc2)C2=C3C(=O)CCCC3[C@@](O)(C(=O)OC)C(=O)N2C1c1ccccc1 (some centres undefined) | nt | nt | nt | nt | 5.2%[12.9 µM] | nt
COc1ccc(/C=C2\SC(=S)N(CCC(=O)Nc3ccc(O)cc3)C2=O)cc1 | -7.8% | 61.3% | -5.8% | 1.4% | ? | -5.2
Cc1ccc(-n2ncc(C(=O)NCc3ccccc3)c2C2CCN(C(=O)OC(C)(C)C)CC2)cc1 | nt | -0.2% | 7.1%[15.4 µM] | 4.9% | nt | 0.0
O=C(CSc1nnc(-c2cccnc2)s1)Nc1ccnc2ccccc12 | -13.5% | ? | -8.1% | -8.1% | -0.1% | -91.7*
CCOC(=O)c1cccc(C2=CC(=O)C[C@H](c3ccc(OC)c(OC)c3)C2)c1 | -17.4% | 39.8µM* | -0.9% | -11.2% | nt | 15.6
COc1ccc(NC(=S)NC2CCCCCC2)c(OC)c1 | ? | -0.2% | 8.7% | 8.4% | 2.9% | -77.2*
N#Cc1nc(COc2ccccc2Cl)oc1NCc1ccco1 | 16.5% | -6.9% | 5.3% | 22.4µM* | -1.2% | -13.1
CCC1CCCCN1C(=O)c1cc(COc2ccc(-n3cncn3)cc2)on1 (centres undefined) | 2.1% | ? | -5.3% | -13.1% | nt | -60.6*
COc1ccc(/C=C/C(=O)c2c(O)cc(C)oc2=O)c(OC)c1 | 0.0% | 10.4% | 2.5% | 0.0% | -4.8% | -38.5
COc1ccc(N/C=C/c2nc(SC)nnc2C)cc1 | -21.3% | -16.1% | -8.4% | 5.6% | -6.0% | -86.2*
Cc1nc(-c2ccc(C)c(N3CCN(C(=O)Nc4cccc(Cl)c4C)CC3)c2)no1 | nt | ? | 5.3% | 3.2% | nt | -87.5*

Screening data: PubChem, National Center for Advancing Translational Sciences (NCATS)
